Target: HIST2H3A
Test: pooled miR-30 sensor sort-seq; sequence = guide strand
Details: shRNA

Going from TTGCCGCCGGTCGACTTGCGAG to TTCGTGTCTTCGAACAGCCCCA, the sensor-assay potency score (higher = more potent) rises from -1.63 to -0.563.

Compared with TGGACTTCTGGTAGCGCCGGAT, TAATGGTCACGCGCTTGGCGTG is lower in sensor-assay potency score (higher = more potent): -1.34 for the first, -1.65 for the second.

Compared with TTGCGGATCAGCAGCTCCGTGG, TTGGGCATAATGGTCACGCGCT is higher in sensor-assay potency score (higher = more potent): -1.49 for the first, -0.549 for the second.

Going from TTAAAGTCCTGCGCGATCTCGC to AAGTCCTGCGCGATCTCGCGTA, the sensor-assay potency score (higher = more potent) falls from -0.191 to -1.16.

First: TGGCGCACAGGTTCGTGTCTTC
Second: TGGATGGCGCACAGGTTCGTGT
The sensor-assay potency score (higher = more potent) of the first is higher: -0.891 for the first, -1.93 for the second.

Target: HKR1
Test: as above
Details: shRNA

Going from TTTGGTATCTAGCAATGGCTGA to TAACTTAGCACAAAAGCCTTGC, the sensor-assay potency score (higher = more potent) rises from -0.389 to 0.138.

Compared with TTAAGGTTTGACTTCAGGCTAA, TACCAGTACAGTCTCATGCATA is lower in sensor-assay potency score (higher = more potent): 0.0194 for the first, -0.938 for the second.

Going from TTGATTTCTCCAAATCCTGAGA to TTGACTCCTTGATAAAGCCTGG, the sensor-assay potency score (higher = more potent) rises from -0.892 to -0.606.

First: TACTTTGTCTGTTTCCTCTAGA
Second: ATAAACTTGAAAACAGCTGAGA
The sensor-assay potency score (higher = more potent) of the first is higher: 0.778 for the first, -0.36 for the second.

First: TTGATGAGGACTGACATACTGC
Second: TTGACTTCCACGTAAAGCCTCG
The sensor-assay potency score (higher = more potent) of the first is higher: -0.174 for the first, -0.345 for the second.

Compared with TTTGACTCCTTGATAAAGCCTG, TTAACTTAGCACAAAAGCCTTG is lower in sensor-assay potency score (higher = more potent): -0.108 for the first, -0.326 for the second.

Target: HLA-DMA
Test: as above
Details: shRNA

Compared with TCGTGAGTCACAATGCAGGAGA, TTGGAGTAGGAGCTTCAGGGAC is lower in sensor-assay potency score (higher = more potent): -0.908 for the first, -1.01 for the second.

Compared with TAGATGATGAGAACAATGCCCA, TTACTGACAAAACAGACCAAAG is lower in sensor-assay potency score (higher = more potent): -0.0715 for the first, -1.69 for the second.

Going from TGTGTAGCGGTCAATTTCGTGA to TGCTGGATCATCCACTCGCAGA, the sensor-assay potency score (higher = more potent) falls from -0.684 to -1.77.

Compared with TTCACTGTCAGCATGGGTGGGA, ATTTCGTGAGTCACAATGCAGG is lower in sensor-assay potency score (higher = more potent): 0.0511 for the first, -1.4 for the second.

Compared with TCAGCGTGAACACTTCAGCGAT, TTGCTGGATCATCCACTCGCAG is lower in sensor-assay potency score (higher = more potent): -1.13 for the first, -1.31 for the second.

With TTCGTGAGTCACAATGCAGGAG the sensor-assay potency score (higher = more potent) was 0.512.

Target: HLA-DRA
Test: as above
Details: shRNA

Compared with TTAGAGTACGGAGCAATCGAAG, TTCGTGAGCACAGTTACCTCTG is higher in sensor-assay potency score (higher = more potent): -1.52 for the first, 0.227 for the second.

Compared with TTCTGCTGCATTGCTTTTGCGC, TCTTCAGTGATCTTCTCTCTAA is lower in sensor-assay potency score (higher = more potent): -0.581 for the first, -0.905 for the second.

Compared with AGACTGTCTCTGACACTCCTGT, TTGGTGATCGGAGTATAGTTGG is higher in sensor-assay potency score (higher = more potent): -1.07 for the first, -0.222 for the second.

TTGTCTATGAAACAGATGAGGA gave a sensor-assay potency score (higher = more potent) of -0.94.

From the OligoGym collection
